The values that follow come from PubChem BioAssay AID488984 (The Scripps Research Institute Molecular Screening Center, 2010).

Active and inactive are the calls of the source. Rule as the data show it: active = inhibition above about 55%; inactive = the rest.

For the experiment, the system named is SARS coronavirus 3C-like protease (3CLpro, nsp5). The experiment is described as follows: blockers of SARS 3CLpro activity – biochemical, fluorescence, set 2, late-stage follow-up (AID 488984). Conditions: recombinant 3CLpro, fluorogenic peptide cleavage; at 100 µM; active compounds read high.
Usually inhibition stands for the drop in the measured response relative to a control, in per cent. Regarding `CC(C)(C)NC(=O)C(c1cccnc1)N(C(=O)c1cccc2c1CCCC2)c1ccc(F)cc1` (stereo not given), the inhibition was 12% (inactive). For `CC(C)(C)NC(=O)C(c1ccsc1)N(C(=O)c1n[nH]c2ccccc12)c1ccc(F)cc1` (stereo not given) the value was 15.3% (inactive); for `Cc1nccn1CC(=O)N(c1ccc(NS(C)(=O)=O)cc1)C(C(=O)NC(C)(C)C)c1ccsc1` (stereo not given), 0.44% (inactive). For `CC(C)c1ccc(N(C(=O)c2ccco2)C(C(=O)NC(C)(C)C)c2cccnc2)cc1` (stereo not given) the value was 65.6% (active); for `CC(C)(C)NC(=O)C(c1ccsc1)N(C(=O)c1ccco1)c1ccc(F)cc1` (stereo not given), 11.2% (inactive). For `CC(C)(C)NC(=O)C(c1cccnc1)N(C(=O)Cc1cccnc1)C1CC1` (stereo not given) the value was 7.01% (inactive). Regarding `CC(C)c1ccc(N(C(=O)c2ccc(C#N)cc2)C(C(=O)NC(C)(C)C)c2ccsc2)cc1` (stereo not given), the inhibition is -5.45% (inactive). For `CC(C)(C)NC(=O)C(c1ccsc1)N(C(=O)Cn1cnc2ccccc21)c1ccc(NS(C)(=O)=O)cc1` (stereo not given) the value was 38% (inactive); for `CC(C)(C)NC(=O)C(c1cccnc1)N(C(=O)c1ccc(C(F)(F)F)nc1)c1ccc(C(C)(C)C)cc1` (stereo not given), 8.39% (inactive); for `CC(C)(C)NC(=O)C(c1ccsc1)N(C(=O)Cc1cccnc1)c1ccc(C(C)(C)C)cc1` (stereo not given), 37.4% (inactive). Next, `Cc1nccn1CC(=O)N(c1ccc(N)cc1)C(C(=O)NC(C)(C)C)c1ccsc1` (stereo not given): 6.79% (inactive); `CCC(=O)Nc1ccc(N(C(=O)Cn2ccnc2C)C(C(=O)NC(C)(C)C)c2ccsc2)cc1` (stereo not given): 5.34% (inactive).

Consider `CC(C)(C)NC(=O)C(c1ccsc1)N(C(=O)Cn1cnc2ccccc21)c1ccc(C(C)(C)C)cc1` (stereo not given), for which the inhibition was 1.78% (inactive).

For `CC(C)C(=O)Nc1ccc(N(C(=O)Cn2nnc3ccccc32)C(C(=O)NC(C)(C)C)c2ccsc2)cc1` (stereo not given), the inhibition is 96.7% (active). Next, `CC(C)(C)NC(=O)C(c1cccnc1)N(C(=O)c1n[nH]c2ccccc12)c1ccc(F)cc1` (stereo not given): 9.24% (inactive); `CC(C)(C)NC(=O)C(c1ccsc1)N(C(=O)c1n[nH]c2ccccc12)c1ccc(C(C)(C)C)cc1` (stereo not given): 17.9% (inactive). For `CC(C)(C)NC(=O)C(c1cccnc1)N(C(=O)c1ccco1)c1ccc(C(C)(C)C)cc1` (stereo not given) the value was 102% (active). For `CC(C)(C)NC(=O)C(c1ccsc1)N(C(=O)Cc1cccnc1)C1CC1` (stereo not given) the value was 25.9% (inactive). As to `CC(C)(C)NC(=O)C(c1ccsc1)N(C(=O)Cn1nnc2ccccc21)c1ccc(NS(C)(=O)=O)cc1` (stereo not given), the inhibition is 89.5% (active). On to `CC(=O)Nc1ccc(N(C(=O)Cn2nnc3ccccc32)C(C(=O)NC(C)(C)C)c2ccsc2)cc1` (stereo not given), for which the inhibition was 94.8% (active). For `CCC(=O)Nc1ccc(N(C(=O)Cn2cnc3ccccc32)C(C(=O)NC(C)(C)C)c2ccsc2)cc1` (stereo not given) the value was 61.1% (active); for `CC(C)c1ccc(N(C(=O)Cc2cccnc2)C(C(=O)NC(C)(C)C)c2ccsc2)cc1` (stereo not given), 7.95% (inactive); for `CC(C)(C)NC(=O)C(c1cccnc1)N(C(=O)c1ccc(C#N)cc1)c1ccc(F)cc1` (stereo not given), -13.5% (inactive).

As to `CC(C)(C)NC(=O)C(c1cccnc1)N(C(=O)c1ccco1)c1ccc(OC(F)F)cc1` (stereo not given), the inhibition is 45.5% (inactive).

For the compound `CCC(=O)Nc1ccc(N(C(=O)Cn2nnc3ccccc32)C(C(=O)NC(C)(C)C)c2ccsc2)cc1` (stereo not given), the inhibition was 94.2% (active). For `CC(C)(C)NC(=O)C(c1cccnc1)N(C(=O)c1ccc(C#N)cc1)C1CC1` (stereo not given) the value was -4.03% (inactive); for `CC(C)c1ccc(N(C(=O)c2ccco2)C(C(=O)NC(C)(C)C)c2ccsc2)cc1` (stereo not given), 6.57% (inactive); for `CC(C)(C)NC(=O)C(c1ccsc1)N(C(=O)c1ccc(C(F)(F)F)nc1)c1ccc(F)cc1` (stereo not given), 9.21% (inactive). For `CC(C)c1ccc(N(C(=O)c2ccc(C(F)(F)F)nc2)C(C(=O)NC(C)(C)C)c2cccnc2)cc1` (stereo not given), the inhibition is -15.3% (inactive). Next, `CC(C)(C)NC(=O)C(c1ccsc1)N(C(=O)Cc1cccnc1)c1ccc(F)cc1` (stereo not given): 19% (inactive).

As to `CC(C)(C)NC(=O)C(c1cccnc1)N(C(=O)c1ccc(C(F)(F)F)nc1)c1ccc(F)cc1` (stereo not given), the inhibition is 10.5% (inactive).

`CC(C)(C)NC(=O)C(c1ccsc1)N(C(=O)Cc1cccnc1)c1ccc(OCF)cc1` (stereo not given): the inhibition is 56.1% (active). Next, `Cc1nccn1CC(=O)N(c1ccc(NC(=O)C(C)C)cc1)C(C(=O)NC(C)(C)C)c1ccsc1` (stereo not given): 7.94% (inactive); `CCC(=O)Nc1ccc(N(C(=O)Cn2c(C)nc3ccccc32)C(C(=O)NC(C)(C)C)c2ccsc2)cc1` (stereo not given): 0.52% (inactive); `CC(C)(C)NC(=O)C(c1cccnc1)N(C(=O)Cc1cccc2ccccc12)c1ccc(C(C)(C)C)cc1` (stereo not given): 19.6% (inactive).
